Many of the other results were omitted from the sample, so hits are more common in it than they were.
ALOX12 inh – blocks human arachidonate 12S-lipoxygenase; Potency, µM (highest dose often 108 µM), for inactives: top-dose activity change, negative = inhibition, actives largely listed as inhibitors; hit rate 1.1% among 580,000; P18054; AID 1671190; purified 12hLO, xylenol orange hydroperoxide absorbance; also: potency is read from the fitted curve at half-maximal effect
Target sequence (P18054 whole entry, looked up): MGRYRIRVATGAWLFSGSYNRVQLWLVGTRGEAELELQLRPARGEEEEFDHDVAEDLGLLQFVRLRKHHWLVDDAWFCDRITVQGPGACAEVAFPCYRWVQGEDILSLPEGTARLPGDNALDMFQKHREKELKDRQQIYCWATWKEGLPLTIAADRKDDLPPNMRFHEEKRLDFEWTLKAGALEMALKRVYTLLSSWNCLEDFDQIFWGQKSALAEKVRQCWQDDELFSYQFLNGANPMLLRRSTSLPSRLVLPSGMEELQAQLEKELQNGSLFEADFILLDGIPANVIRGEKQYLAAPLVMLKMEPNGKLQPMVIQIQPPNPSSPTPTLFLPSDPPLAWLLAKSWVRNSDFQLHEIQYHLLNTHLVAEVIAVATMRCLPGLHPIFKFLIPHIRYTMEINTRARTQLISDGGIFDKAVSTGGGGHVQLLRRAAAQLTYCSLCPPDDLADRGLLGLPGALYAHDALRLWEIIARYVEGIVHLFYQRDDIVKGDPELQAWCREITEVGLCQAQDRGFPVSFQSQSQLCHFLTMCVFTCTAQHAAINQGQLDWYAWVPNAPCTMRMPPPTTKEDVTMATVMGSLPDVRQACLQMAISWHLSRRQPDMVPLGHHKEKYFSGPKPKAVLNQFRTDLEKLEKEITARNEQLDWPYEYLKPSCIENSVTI
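Hydroperoxide product was detected by ferrous iron/xylenol orange as the 573 to 405 nm absorbance ratio. Arachidonic acid at 40 uM (final) was turned over for 30 min at room temperature by 150 nM human 12hLO, pH 7.0 Hepes buffer, after 15 min compound preincubation.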
HT1080 IDH1KD tx – kills HT-1080 cells with IDH1 knockdown; HT-1080 IDH1 knockdown viability, ATP luminescence, 48 h; hit rate 2% among 360,000; AID 686971; Potency, µM (top dose mostly 46.1 µM), for inactives: at the highest dose activity, negative = toxicity, usual class: cytotoxic;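 also: potency is read from the fitted curve at half-maximal effect; 0% = DMSO wells and -100% = cell-free medium wells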
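In this qHTS, HT-1080 cells depleted of IDH1 are exposed for 48 h at 37 °C to compound titrations. Toxicity is scored from CellTiter-Glo luminescence, with DMSO as full viability and medium alone as none.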
IL-1B inflam inh – inhibitors of inflammasome signaling (IL-1 beta secretion). THP-1 LPS/ATP IL-1B secretion, AlphaLISA, 16 h; active compounds read low. activity change, % at 57.5 µM. hit rate 4.7% among 360,000. AID 743279; in the data active = activity change below about -50%; inconclusive = mostly about -30% to -49%
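THP-1 cells pretreated 1 hr with compounds (up to 57.5 uM final), then stimulated with LPS (250 ng/mL final) plus ATP (1.25 mM final); secreted IL-1B measured by AlphaLISA after 16 hr, decreased signal indicating inhibition.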
DT40 TDP1 no CPT – qHTS for Inhibitors of human tyrosyl-DNA phosphodiesterase 1 (TDP1): qHTS in cells in absence of CPT | DT40 Tdp1-/- hTDP1 cells, no CPT, ATP luminescence, 48 h | Potency, µM (doses to about 46.2 µM), without a hit: at the highest dose activity change, negative = growth inhibition, most hits filed as inhibitors | hit rate 15% among 420,000 | AID 686978, 2013; also: potency is read from the fitted curve at half-maximal effect; nearly all actives have a fitted effect of over 55% in size
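No-CPT arm: Tdp1-/-;hTDP1 DT40 cells (400/well) plus compounds, incubated ≥48 hr at 37 °C. Readout CellTiter-Glo luminescence.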
TDP1 cell CPT – DT40-hTDP1 cell growth loss with CPT | chicken DT40 Tdp1-/-;hTDP1 cells + 20 nM CPT, ATP luminescence, 48 h | Potency, µM (highest dose often 46.2 µM), for inactives: top-dose activity change, negative = growth inhibition, actives largely listed as inhibitors | hit rate 12% among 420,000 | AID 686979; also: potency is read from the fitted curve at half-maximal effect; nearly all actives have a fitted effect of over 55% in size
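Chicken DT40 Tdp1-/- cells stably complemented with human TDP1 were seeded at 400 cells/well in medium containing 20 nM camptothecin, exposed to pin-transferred compounds, and grown at 37 °C for at least 48 hr. Viability was read as ATP luminescence.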
HT1080-NT tox – kills 2HG-producing HT-1080-NT fibrosarcoma cells. HT-1080-NT fibrosarcoma viability, CellTiter-Glo ATP luminescence, 48 h. Potency, µM (titrated, usually from 46.1 µM), for inactives: at the highest dose activity, negative = less viability, most hits filed as cytotoxic. hit rate 1.6% among 360,000;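 also: NT is the 2HG producing partner of a matched IDH1 knockdown line; potency is read from the fitted curve at half-maximal effect; 0% = DMSO-treated cells and -100% = media-only wells without cells; nearly all actives have a fitted effect of over 55% in size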
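Viability of the 2HG-overproducing fibrosarcoma line after 48 hours of compound exposure at 37 degrees C was determined by luminescence with CellTiter-Glo, and concentration-effect curves were then fitted and categorized.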
* = called active by the depositor; i = inactive; ? = inconclusive; · = not tested or not shown; [ ] = another dose, or the depositor's remark. Unless noted, calls follow the shape of the dose curve; as a rule, active = well fitted curve in the direction sought with a large enough effect; inconclusive = small, poorly fitted or top-dose-only effect, or another doubt; inactive = no such curve, though single readings can be large; an effect the other way counts as inactive or inconclusive. Unless noted, % is scaled to controls: 0 for no effect and ±100 for the full control effect.

SMILES | ALOX12 inh | HT1080 IDH1KD tx | IL-1B inflam inh | DT40 TDP1 no CPT | TDP1 cell CPT | HT1080-NT tox
COc1ccc(NC(=O)CSc2nc(-c3ccco3)cc(C(F)(F)F)n2)cc1 | -19.8% | · | · | 8.2µM* | ? | ·
COc1ccc(-c2nc(N3CCCCCC3)sc2C(=O)c2ccccc2)cc1 | 0.9% | -20.5% | -6.1 | 23.1µM* | ? | -23.1%
CCOCCn1c(-n2nc(C)cc2C)nc2c1c(=O)n(CC)c(=O)n2C | -0.1% | · | · | · | · | ·
Cc1ccc(NC(=O)CN(C)C(=O)CCNS(=O)(=O)c2ccc(C)cc2)cc1 | -62.8% | · | · | · | · | ·
CCCOc1ccc(F)cc1-c1cc(C(=O)NCCOC)[nH]n1 | -17.5% | 24.8% | -1.0 | -25.7% | -20.3% | ?
COc1ccc(CN(Cc2ccccc2)C(=O)COC(C)=O)cc1COc1ccc(NC(C)=O)cc1 | · | -23.3% | · | ? | ? | -13.6%
Brc1ccc(CSc2nnc(-c3ccco3)o2)cc1 | -24.8% | -2.6% | i | ? | -15.3% | -0.1%
O=C1NC(Cc2ccccc2)c2nc3ccc(Cl)cc3c(=O)n2-c2ncccc21 (stereo not given) | -2.4% | -17.0% | -6.4 | 20.6µM* | ? | -24.5%
Cc1ccccc1NC(=O)C(=Cc1ccc(C(=O)O)cc1)C(=O)Nc1ccccc1C | -12.1% | 4.61µM* | -106.1* | 8.2µM* | 9.2µM* | 6.51µM*
CC(C)(C)n1nc(-c2ccc(F)cc2)c2c(N)ncnc21 | 141.7% | ? | -25.3 | 16.4µM* | 23.1µM* | ?
CCOc1ccc(NC(=O)CSc2nc(=O)[nH]c3c2CCC3)cc1 | -30.5% | · | · | ? | ? | ·
Cc1ccc(Cl)cc1N1CCN(C(=O)c2ccc(CS(=O)c3ccccc3)o2)CC1 (stereo not given) | ? | · | · | 5.17µM* | 2.59µM* | ·
CC(C)CNC(=O)N1CCCN(Cc2ccncc2)C(c2ccccc2)CC(=O)NCC1 (stereo not given) | 43.8% | · | · | · | · | ·
N#C/C(=C\c1ccc(O)c(O)c1)C(=O)N1CCCC1 | ? | -14.1% | 30.9 | 13µM* | ? | ?
CC(CNC(=O)Cn1ccc2cc(S(=O)(=O)N3CCCC3)ccc21)c1ccccc1 (stereo not given) | 7.1% | -1.2% | 8.5 | 23.1µM* | 18.4µM* | -11.0%
O=C(NCCc1c[nH]c2ccccc12)C(=O)NCC(c1ccco1)N1CCN(c2ccccc2F)CC1 (stereo not given) | · | -15.0% | -2.2 | 23.1µM* | ? | -19.2%
CCOc1ccccc1CN1CCc2nc(Nc3ccccc3)ncc2C1 | 2.5% | · | · | ? | ? | ·
O=C(Nc1ccccc1)c1ccc(-c2ccc([N+](=O)[O-])cc2)o1 | ? | 0.8% | -64.1* | ? | -24.1% | -6.8%
COc1cc(/C=N/O)cc(Br)c1OCc1ccc(C(=O)O)cc1 | 5.4% | · | · | · | · | ·
Cc1c(C(=O)N2CCc3ccccc3C2)sc2nc(-c3ccccc3)cn12 | -9.5% | ? | -11.3 | 20.6µM* | ? | -5.1%
COc1ccc(-c2nnc3n2CCN([S+](=O)([O-])c2ccc(C)cc2)C3)cc1 | -3.7% | · | · | · | · | ·
S=c1[nH]nc(-c2ccc(Br)o2)n1Cc1ccccc1 | 1.58µM* | ? | -7.5 | 20.6µM* | ? | -1.1%
COC(=O)c1ccc(Oc2nc(Nc3ccccc3)nc(N(C)C)n2)cc1 | -0.1% | 4.6% | -0.7 | 20.6µM* | ? | -1.3%
CCCCCCCCCCCCCC[N+](C)(C)Cc1ccccc1 | -6.4%[22.9 µM] | · | · | 1.06µM* | 1.19µM* | ·
COc1ccccc1C(=O)NC(CCSC)C(=O)NNC(=O)c1ccc(F)cc1 (stereo not given) | -4.7% | -0.6% | -8.0 | -23.1% | -28.0% | -8.5%
SMILES | ALOX12 inh | HT1080 IDH1KD tx | IL-1B inflam inh | DT40 TDP1 no CPT | TDP1 cell CPT | HT1080-NT tox
Nc1c(C(=O)Nc2cc(Cl)cc(Cl)c2)sc2nc(-c3ccncc3)ccc12 | 1.6% | · | · | · | · | ·
COc1ccc(-c2cc(C(=O)Nc3ccc(C(N)=O)cc3)c3ccccc3n2)cc1OC | ? | ? | 0.0 | 5.8µM* | ? | ?
N#Cc1cnn(-c2nc(SCc3ccccc3)nc3sc4c(c23)CCCC4)c1N | -10.5% | -24.0% | 16.6 | 3.7% | -19.9% | -25.4%
Cc1ccc(NC(=O)c2cnn3c2NC(=C2CC2)C=C3C(F)F)cc1 | · | · | · | -23.6% | -12.7% | ·
COc1ccccc1-c1nc(C#N)c(NCc2ccccc2Cl)o1 | -0.8% | · | · | · | · | ·
CCOc1ccc(NC(=O)CNC(=O)c2nn(-c3ccc(OC)cc3)c(=O)c3ccccc23)cc1 | -18.1% | 0.8% | 90.8 | 11.6µM* | -22.9% | -0.1%
Oc1ccc(NCc2cccc(OCc3ccccc3)c2)cc1 | i | ? | 57.5 | 20.6µM* | 14.6µM* | ?
COc1ccccc1N(CN1C(=O)c2ccccc2C1=O)C(=O)c1cccc(C)c1 | -19.6% | 13.9% | -7.4 | ? | 20.6µM* | 24.6%
CCC(Sc1nc2nccnc2c(=O)n1Cc1ccc(F)cc1)C(=O)NC1CCCCC1 (stereo not given) | -3.5% | · | · | ? | 20.6µM* | ·
CCOc1ncccc1C(=O)N(Cc1nnc(-c2ccc(Cl)cc2)o1)C(C)C | 13.4% | · | · | · | · | ·
Cc1ccc([N+](=O)[O-])cc1N=C1C(=O)Nc2ccccc21 | 0.0% | ? | -88.6* | -29.8% | -20.3% | -28.6%
COc1ccc(-c2cc(N3CCC(NC(=O)c4ccc(F)c(Cl)c4)C3)n[nH]2)cc1 (stereo not given) | 1.8% | · | · | · | · | ·
COc1ccccc1N1CCN(c2nccnc2SCC(=O)Nc2cccc(Cl)c2C)CC1 | -13.8% | · | · | · | · | ·
CCc1nc2ccc(C(=O)NCCC(C)C)cn2c1N(CC)CCOC | 1.6% | 21.6% | 40.4 | 20.6µM* | ? | 17.1%
OC1(c2cccs2)CN(c2ccccc2)C2=[N+]1CCCC2 (stereo not given) | 5.1% | 3.3% | -86.7* | -3.9% | -0.7% | -8.4%
CC(C)(C)c1nc2cc(NC(=O)CNC(=O)c3ccc(Br)o3)ccc2o1 | -25.2% | · | · | · | · | ·
CN(C)c1ccc(C(=O)N2CCC3(CC2)NC(=O)N(c2ccccc2)N3)cc1 | 2.82µM* | · | · | · | · | ·
O=C(Cn1ncc2c3ccccc3n(Cc3ccccc3F)c2c1=O)NCc1ccccc1Cl | -14.6% | · | · | 18.4µM* | 20.6µM* | ·
